Screening results as filed in PubChem BioAssay.
KKLEB cytotox = cytotoxicity in KKLEB CF airway cells, primary screen, cytotoxicity control for CF NF-kB inhibitor project, cell-based, uHTS, fluorescence assay plates; activity change (cytotoxicity), % at 5 µM; KKLEB CF airway cells viability, ATPlite luminescence, overnight; hits give low values; cells stimulated with P. aeruginosa culture filtrate; 360,000 tested, 0.36% active;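 active = corrected activity change at or below -50% at 5 µM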
TROY signal inh = inhibitors of TROY-driven NF-kB signaling, primary screen, Q293 LMP1-TROYcd cells, NF-kB luciferase, uHTS. inhibition, % at 10 µM. AID 1347056, 2019. Q293 LMP1-TROYcd NF-kB luciferase reporter, 4 h. 360,000 tested, 0.98% active;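 active = compounds whose plate-normalised and pattern-corrected inhibition of the luciferase reporter signal at the single screening dose is 50% or more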
TWEAK Fn14 block = inhibitors of TWEAK-Fn14 signaling, primary screen, luciferase reporter cells, uHTS; TWEAK-stimulated Fn14 reporter cells, luciferase luminescence, 8 h; inhibition, % at 10 µM; 360,000 tested, 2% active; AID 1159606, 2016; in the data active = inhibition above about 50%
HIF-2a inh = HIF-2a reporter inhibitors, primary screen, luminescence, 786-0 RCC cells | 786-0 RCC cells HIF-2a reporter, luciferase luminescence, overnight | inhibition, % at 18.8 µM | 360,000 tested, 0.72% active | AID 624352, 2012;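 active = inhibition of the luminescence signal of 40% or more relative to plate controls, in a single-dose primary screen at 18.75 µM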
CF NFkB block = inhibitors of PAF-induced NF-kB signaling, primary screen, cell-based, GFP fluorescence, uHTS. KKLEB NF-kB-GFP reporter, GFP fluorescence overnight. inhibition, % at 5 µM. 360,000 tested, 0.86% active;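 active = at least 50% inhibition at 5 µM, scaled per plate between neutral and stimulator controls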;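 also: PAF is a Pseudomonas aeruginosa culture filtrate used as stimulus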
Peg3 promoter = Peg3 promoter-driven luciferase inhibitors, primary screen, cell-based, HeLa, luciferase luminescence. HeLa PEG-Prom luciferase reporter, overnight. inhibition, % at 20 µM. 360,000 tested, 1.7% active;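 active = inhibition of at least 50% at 20 µM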
Hits are given with their value; i = inactive; nt = no result shown. An excerpt weighted towards active compounds, which were near 4% of everything screened.

SMILES	KKLEB cytotox	TROY signal inh	TWEAK Fn14 block	HIF-2a inh	CF NFkB block	Peg3 promoter
Cc1ccc(Nc2nc(-c3ccccc3)cs2)nc1	i	i	75	i	i	i
Nc1c(Br)cc(Br)c2c1-c1ccc([N+](=O)[O-])cc1C2	i	i	i	i	i	i
CC1(C(=O)NCc2ccc(F)c(F)c2)Cc2c(-c3ccccc3)ccnc2O1 (configuration not stated)	i	i	i	i	i	i
O=C(COc1ccc(Cl)cc1Cl)NC(=O)N1CCCCC1	i	i	61	i	i	i
Cc1ccc(C(C)C)c(OCc2nn(CC(=O)c3ccc(OC(F)F)cc3)c3[n+]2CCCCC3)c1	i	i	i	i	i	105.4
COc1ccc(Nc2ccnc3ccccc23)cc1	i	i	i	i	i	i
O=C(Nc1nc2ccccc2s1)C1CCN(S(=O)(=O)c2cc([N+](=O)[O-])ccc2Cl)CC1	i	i	84	i	i	i
CC(C)Cc1ccc(C(C)CC2=CCC(CN(C)C)C2=O)cc1 (configuration not stated)	i	i	i	i	i	101
CC1=NN(c2ccc(C)c(C)c2)C(=O)/C1=C\C=C\c1ccc([N+](=O)[O-])o1	i	i	86.4	i	i	87.6
C=CC(=O)Nc1cccc(Oc2ccnc(Nc3ccc(N4CCN(C)CC4)cc3)n2)c1	i	i	i	58.5	63.3	51.8
Cc1ccccc1N1C(=O)C(Cl)=C(N2CCOCC2)C1=O	i	i	i	i	i	i
COc1ccc(NC(=O)c2cc3cccc(OC)c3oc2=Nc2ccc(C(=O)O)cc2)cc1OC	i	i	83	i	i	i
O=C(O)CN1C(=O)/C(=C\c2cc(Br)ccc2OCc2ccc(Cl)cc2Cl)SC1=S	i	87	i	i	i	i
COCCN1C[C@@H](CO)O[C@@H](n2cnc3c(NCc4ccc(F)cc4)ncnc32)C1	i	i	i	i	i	i
CCCCc1c(-c2ccccc2Br)ncn1CCc1ccccc1OC	nt	i	i	i	nt	nt
O=C(CN1CCC(n2nnc3cc(F)ccc32)CC1)NC1CC1	i	i	i	i	i	i
COc1ccc(N2CCN(C(=O)CSc3ncccc3-c3nc4ccccc4[nH]3)CC2)cc1	i	i	i	i	i	i
C[C@H](CO)N1C[C@H](C)[C@@H](CN(C)C(=O)Nc2ccc(C(F)(F)F)cc2)Oc2c(NC(=O)Cc3ccccc3)cccc2C1=O	i	i	i	i	i	i
Cc1cccc(Cc2cnc(N3C(=N)SC(C)C3=O)s2)c1 (configuration not stated)	i	67	i	i	i	i
CCCCn1c(NC(=O)c2ccccc2Cl)c(C#N)c2nc3ccccc3nc21	i	75.7	i	i	i	52.7
CCN(C(=O)C1CC1)C1CCS(=O)(=O)C1 (configuration not stated)	i	66	i	i	i	i
CCn1nccc1NC(=O)c1csc([C@@H]2O[C@H](CO)[C@H](O)[C@H](O)[C@H]2O)n1	i	i	i	i	i	i
COc1ccc(C(=O)/C(=C/c2cccs2)c2nc3ccccc3o2)cc1	i	52	51	i	i	i
COC(=O)CNC(=O)CN1C(=O)N(c2ccccc2)C(N(O)C(=O)Nc2ccccc2)C1(C)C (configuration not stated)	i	i	80.7	i	i	i
CCOc1ccccc1C=C1SC(=S)NC1=O	i	i	i	i	i	i
CC1CCCN(CCCNC(=O)c2cc3c(Cl)nc4ccccc4c3s2)C1 (configuration not stated)	i	i	i	i	i	92
COc1ccc(CNC(=O)c2c(C)oc3c2C(=O)c2ccccc2C3=O)cc1	-82	56	99	73	90	102
